TDP1 cell CPT: qHTS for Inhibitors of human tyrosyl-DNA phosphodiesterase 1 (TDP1): qHTS in cells in presence of CPT; chicken DT40 Tdp1-/-;hTDP1 cells + 20 nM CPT, ATP luminescence, 48 h; Potency, µM (top dose mostly 46.2 µM), without a hit: at the highest dose activity change, negative = growth inhibition, hits mostly inhibitors; 420,000 compounds, 12% hits; AID 686979, 2013; also: potency is read from the fitted curve at half-maximal effect; nearly all actives have a fitted effect of over 55% in size
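Chicken DT40 Tdp1-/- cells complemented with human TDP1, 400 cells/well, exposed to compounds plus 20 nM camptothecin for at least 48 h at 37 C; viability read as ATP content by CellTiter-Glo luminescence.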
IL-1B inflam inh: qHTS for Inhibitors of Inflammasome Signaling: IL-1-beta AlphaLISA Primary Screen | activity change, % at 57.5 µM | THP-1 LPS/ATP IL-1B secretion, AlphaLISA, 16 h; stronger effect = lower value | 360,000 compounds, 4.7% hits; in the data active = activity change below about -50%; inconclusive = mostly about -30% to -49%
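THP-1 cells pretreated 1 hr with compounds (up to 57.5 uM final), then stimulated with LPS (250 ng/mL final) plus ATP (1.25 mM final); secreted IL-1B measured by AlphaLISA after 16 hr, decreased signal indicating inhibition.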
DT40 TDP1 no CPT: qHTS for Inhibitors of human tyrosyl-DNA phosphodiesterase 1 (TDP1): qHTS in cells in absence of CPT; Potency, µM (titrated, usually from 46.2 µM), for the others: at the top dose activity change, negative = growth inhibition, usual class: inhibitors; DT40 Tdp1-/- hTDP1 cells, no CPT, ATP luminescence, 48 h; 420,000 compounds, 15% hits; also: potency is read from the fitted curve at half-maximal effect; nearly all actives have a fitted effect of over 55% in size
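Growth of hTDP1-complemented DT40 Tdp1-knockout cells is measured by ATP luminescence after at least 48 hr compound exposure at 37 °C, with DMSO substituting for the 20 nM CPT used in the parallel screen.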
Giardia killer: Small Molecules that selectively kill Giardia lamblia: qHTS | Giardia lamblia trophozoite viability | activity change, % at 7.66 µM, hits read low | 340,000 compounds, 0.15% hits | AID 540267, 2011; in the data active = activity change below about -80%; inconclusive = between about -30% and that limit;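 also: parasites exposed to compound for two days anaerobically before the ATP read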
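Luminescence from cellular ATP indicates surviving trophozoites (100 cells/well) following 48 hrs anaerobic compound treatment at 37 deg C; signal develops 15-30 min at room temperature.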
ELG1 repair inh: qHTS screen for small molecules that inhibit ELG1-dependent DNA repair in human embryonic kidney (HEK293T) cells expressing luciferase-tagged ELG1; HEK293T ELG1-luciferase reporter, luminescence, 16 h; DNA damage induced by 5-fluorouridine; Potency, µM (highest dose often 46.1 µM), for the others: at the top dose activity change, negative = inhibition, usual class: inhibitors; 330,000 compounds, 2.3% hits; also: potency is read from the fitted curve at half-maximal effect; nearly all actives have a fitted effect of over 55% in size
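Quantitative HTS, concentration-response format. 2,000 cells/well co-treated with 5-fluorouridine and compound, 16 hr in 5% CO2 at 37 °C; ONE-Glo luminescence read after 30 min.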
TDP1 inh: qHTS Assay for Inhibitors of Tyrosyl-DNA Phosphodiesterase (TDP1). 350,000 compounds, 0.28% hits. Tyrosyl-DNA phosphodiesterase 1 (Homo sapiens), Q9NUW8. recombinant TDP1, AlphaScreen DNA substrate cleavage. Potency, µM (highest dose often 130 µM), for inactives: at the top dose activity change, negative = inhibition, hits mostly inhibitors. AID 485290, 2010; also: potency is read from the fitted curve at half-maximal effect; nearly all actives have a fitted effect of over 40% in size
Target sequence (Q9NUW8 whole entry, looked up): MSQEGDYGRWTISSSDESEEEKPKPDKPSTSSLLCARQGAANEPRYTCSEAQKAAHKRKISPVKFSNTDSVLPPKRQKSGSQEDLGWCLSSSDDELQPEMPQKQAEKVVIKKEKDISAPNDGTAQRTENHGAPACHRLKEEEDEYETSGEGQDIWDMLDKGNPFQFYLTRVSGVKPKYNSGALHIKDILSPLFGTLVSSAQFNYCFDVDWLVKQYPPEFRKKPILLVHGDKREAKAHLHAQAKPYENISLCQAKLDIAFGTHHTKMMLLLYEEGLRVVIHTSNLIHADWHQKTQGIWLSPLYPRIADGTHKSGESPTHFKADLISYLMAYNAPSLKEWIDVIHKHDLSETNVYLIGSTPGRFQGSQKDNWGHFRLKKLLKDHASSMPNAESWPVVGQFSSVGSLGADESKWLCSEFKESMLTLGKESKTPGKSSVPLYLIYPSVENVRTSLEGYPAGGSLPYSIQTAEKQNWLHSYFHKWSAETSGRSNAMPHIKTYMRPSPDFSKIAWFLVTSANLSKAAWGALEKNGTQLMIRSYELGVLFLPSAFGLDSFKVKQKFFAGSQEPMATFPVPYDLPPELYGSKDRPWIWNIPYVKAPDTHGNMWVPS
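Compounds were preincubated with Tdp1 (1 nM final) for 15 min at room temperature before substrate (15 nM final) started a 5 min reaction; beads (10 ug/ml final) were then added for 10 min before AlphaScreen detection.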
An asterisk follows results filed as active; ? = inconclusive; · = not tested or not shown; [ ] = another dose, or the depositor's remark. Rows were chosen to be rich in hits. Some 19% of all compounds tested hit in one or more screens of this group. Unless noted, calls follow the shape of the dose curve; as a rule, active = well fitted curve in the direction sought with a large enough effect; inconclusive = small, poorly fitted or top-dose-only effect, or another doubt; inactive = no such curve, though single readings can be large; an effect the other way counts as inactive or inconclusive. % is scaled to controls: 0 for no effect and ±100 for the full control effect.

SMILES	TDP1 cell CPT	IL-1B inflam inh	DT40 TDP1 no CPT	Giardia killer	ELG1 repair inh	TDP1 inh
COc1ccc(OC)c(S(=O)(=O)Nc2ccc(C(C)=O)cc2)c1	11µM*	14	18µM*	-6	12%	3%
COC(=O)c1ccccc1S(=O)(=O)N(Cc1ccco1)Cc1cc2cc(OC)ccc2[nH]c1=O	?	14	18µM*	-4	23µM*	-1%
O=C(NCc1ccco1)C(c1ccncc1)N(C(=O)Cc1cccs1)c1ccccc1 (stereo not given)	-17%	-15	-17%	-5	4%	-2%
Cc1cc(NC(=O)NN2CCOCC2)nn1-c1c(Cl)cccc1Cl	2%	7	-30%	3	-1%	-4%
CCN(c1ccccc1)S(=O)(=O)c1ccc2c(c1)N(C(C)=O)CCO2	4%	82	-30%	-9	13%	1%
Brc1ccc(-c2nnc3sc(CN4CCCCC4)cn23)cc1	-9%	·	-25%	·	·	5%
CCN(CC)c1ccc(NC(=O)CN2C(=O)c3cccnc3Sc3ccccc32)c(C)c1	16µM*	·	13µM*	·	·	2%
CN(C)c1nc(=NCc2cccs2)ss1	0.026µM*	-60*	0.029µM*	-81*	·	·
Cc1ccc(C(=O)/C=C/c2ccc3ncccc3c2)cc1	18µM*	-58*	29µM*	-3	?	7%
CC(C)C(=O)N1CCCC1(C)C(=O)N(C)Cc1cccc2ccccc12 (stereo not given)	-23%	15	-22%	·	·	·
CC(=O)N1CCC(N(Cc2ccco2)C(=O)Nc2ccc(Br)cc2F)CC1	-12%	·	-24%	·	·	-2%
CCCCCC(=O)Nc1nc(C)c(-c2csc(Nc3ccccc3OC)n2)s1	23µM*	-8	18µM*	9	?	9%
COc1cccc(OC(=O)CSc2nnc(-c3ccccc3OC)o2)c1	1%	·	0%	·	·	0%
CCN(CC)S(=O)(=O)c1ccc(N2CCOCC2)c(NC(=O)c2ccc(OC)c([N+](=O)[O-])c2)c1	-2%	-29	-11%	14	-10%	1%
Cn1c(NCc2ccccc2F)nc2cc(-c3cccc(Cl)c3)sc2c1=O	15µM*	-1	21µM*	·	·	·
COc1ccccc1NC(=O)CSc1nc(=O)n(Cc2ccncc2)c2c1CCCC2	4%	-10	2%	-10	0%	·
O=C(CSc1cccc[n+]1[O-])Nc1cc2c(cc1Cl)C(=O)c1ccccc1C2=O	21µM*	-6	?	?	?	-3%
O=C1NC(=O)N(Cc2ccccc2F)C1=O	2%	-7	-7%	-4	2%	·
O=C1NCC(c2ccccc2)C1C(=O)N/N=C/c1ccc(Cl)s1 (stereo not given)	6%	-18	7%	-4	-14%	0%
Nc1nc(N)c2cc(S(=O)(=O)c3cccc(C(F)(F)F)c3)ccc2n1	3.7µM*	21	0.92µM*	·	·	·
CCOc1ccccc1NC(=O)c1ccccc1-c1nc(-c2ccccc2OC)no1	16µM*	-4	9.2µM*	1	18µM*	9%
CCOc1ccccc1N1CCN(C(=O)c2cn(CC3CCCCC3)nn2)CC1	?	4	?	3	?	4%
CN1CCN(CCCNC(=O)c2ccc(/C=C3\Sc4ccccc4N(Cc4ccc(F)cc4)C3=O)cc2)CC1	?	-77*	16µM*	0	-15%	5%
COC(=O)c1cc(=O)n(Cc2ccc(OC)c(OC)c2)c(=Nc2ccc(F)cc2)s1	16µM*	-23	15µM*	-23	?	9%
CCOC(=O)C1CCN(C(=O)c2oc3ccc4c(c3c2C)C(O)CC2(CCCCC2)O4)CC1 (stereo not given)	?	6	?	14	-15%	4%

Screens (PubChem)
